Assay outcomes (PubChem)
SMN2 splice enh = qHTS Assay for Enhancers of SMN2 Splice Variant Expression | AID 1458, 2008 | Potency, µM (titrated, usually from 46.1 µM), for the others: at the top dose activity change, positive = activation, usual class: activators | 210,000 tested, 2.8% active | HEK293 SMN2-luciferase splicing reporter, luminescence, 30-36 h; further: % of control where 0% means no effect; nearly all actives have a fitted effect of over 55% in size
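qHTS luciferase splicing reporter: luminescence rises when SMN2 exon 7 is included in transfected HEK293 cells. Compound exposure lasted 30-36 h at 37C, with 4.5 mM final sodium butyrate as control, followed by a ONE-Glo read.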
Rab9 promoter act = qHTS Assay for Rab9 Promoter Activators; Huh7 Rab9 promoter-luciferase reporter, luminescence, 24 h; Potency, µM (top dose mostly 9.22 µM), inactives show at the top dose activation, negative = inhibition, actives largely listed as activators; 320,000 tested, 2.8% active; further: % of control where 0% means no effect; nearly all actives have a fitted effect of over 60% in size
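Quantitative HTS format; Huh7 Rab9-luciferase reporter cells (1500/well) receive compound 2 h post-plating, incubate 24 h at 37 °C, then get luciferase reagent for 10 min before luminescence reading.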
FLuc counter = qHTS profiling assay for firefly luciferase inhibitor/activator using purifed enzyme and Km concentrations of substrates (counterscreen for miR-21 project). Luciferin 4-monooxygenase (Photinus pyralis), P08659. purified FLuc, Km substrates, luminescence inhibition. Potency, µM (titrated, usually from 57.5 µM), without a hit: at the top dose activity change, negative = inhibition, hits mostly inhibitors. 360,000 tested, 6.9% active;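 further: plate controls were vehicle for no effect and reference inhibitor for full effect; nearly all actives have a fitted effect of over 55% in size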
Target sequence (P08659 whole entry, looked up): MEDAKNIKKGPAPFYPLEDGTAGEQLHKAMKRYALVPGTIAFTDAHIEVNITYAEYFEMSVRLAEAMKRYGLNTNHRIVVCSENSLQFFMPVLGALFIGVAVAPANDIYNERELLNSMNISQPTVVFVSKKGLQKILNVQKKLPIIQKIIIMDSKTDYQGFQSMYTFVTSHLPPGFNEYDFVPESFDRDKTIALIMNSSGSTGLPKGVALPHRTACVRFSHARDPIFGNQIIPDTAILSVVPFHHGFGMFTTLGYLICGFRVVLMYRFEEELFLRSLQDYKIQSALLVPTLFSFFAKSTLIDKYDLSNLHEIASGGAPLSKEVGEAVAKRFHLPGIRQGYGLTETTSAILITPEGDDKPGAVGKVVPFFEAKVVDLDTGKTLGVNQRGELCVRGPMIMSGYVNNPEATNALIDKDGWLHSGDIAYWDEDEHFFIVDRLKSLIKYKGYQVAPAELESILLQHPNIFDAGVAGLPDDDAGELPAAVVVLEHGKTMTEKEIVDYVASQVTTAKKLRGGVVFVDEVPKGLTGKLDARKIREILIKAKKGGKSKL
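Biochemical qHTS of compounds, final roughly 60 µM downward over six points, against 10 nM purified firefly luciferase using Km concentrations of substrates (10 uM D-luciferin, 10 uM ATP) in Tris acetate pH 7.5 buffer; luminescence output.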
ELG1 genotoxic = qHTS screen for small molecules that induce genotoxicity in human embryonic kidney (HEK293T) cells expressing luciferase-tagged ELG1 | HEK293T ELG1-luciferase reporter, luminescence, 16 h | Potency, µM (series often up to 46 µM), for inactives: at the highest dose activity change, positive = activation, usual class: activators | 330,000 tested, 1.3% active; further: % of control where 0% means no effect; nearly all actives have a fitted effect of over 60% in size
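Luminescence read-out: rising ELG1-luciferase signal, reflecting elevated ELG1 protein under genetic stress, flags genotoxic compounds. Cells were treated for 16 hr at 37 °C before ONE-Glo detection.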
ELG1 repair inh = qHTS screen for small molecules that inhibit ELG1-dependent DNA repair in human embryonic kidney (HEK293T) cells expressing luciferase-tagged ELG1. HEK293T ELG1-luciferase reporter, luminescence, 16 h; DNA damage induced by 5-fluorouridine. Potency, µM (titrated, usually from 46.1 µM), without a hit: top-dose activity change, negative = inhibition, actives largely listed as inhibitors. 330,000 tested, 2.3% active. AID 504467, 2011; further: on the % scale 0 is the no-effect control and ±100 the full control effect; nearly all actives have a fitted effect of over 55% in size
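DMSO vehicle served as the neutral condition. Each well held 2,000 cells given 5-fluorouridine plus compound; after 16 hr at 37 °C/5% CO2, ONE-Glo was added and luciferase measured 30 min later.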
NPC1 promoter act = qHTS Assay for NPC1 Promoter Activators. Huh7 NPC1 promoter luciferase reporter, 24 h. Potency, µM (series often up to 9.22 µM), without a hit: at the top dose activation, most hits filed as activators. 320,000 tested, 2.4% active; further: % of control where 0% means no effect; nearly all actives have a fitted effect of over 60% in size
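Luminescence read-out of NPC1 promoter-driven luciferase in stably transfected Huh7 cells; compounds delivered in DMSO and left 24 h at 37C, 5% CO2, qHTS titration format.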
* hit, by the source's call; ? = inconclusive; / = not tested or not shown; [ ] = remark or other dose. Hits are enriched below; roughly 9.4% of the tested compounds scored in any of these assays. The call rests on the fitted dose curve; in most records, active means well fitted curve in the direction sought with a large enough effect; inconclusive means small, poorly fitted or top-dose-only effect, or another doubt; inactive means no such curve, though single readings can be large; an effect the other way counts as inactive or inconclusive. Potency means the concentration at half of the fitted maximal effect.

SMILES	SMN2 splice enh	Rab9 promoter act	FLuc counter	ELG1 genotoxic	ELG1 repair inh	NPC1 promoter act
COc1cc(Cl)c(C)cc1NC(=O)Cn1ncc2c([nH]c3ccccc32)c1=O	/	/	-4%	/	/	/
Cc1cccc(N=CC=C2OC(C)(C)C(C)(C)O2)c1	-11%	-3%	?	11%	?	-4%
O=C(N/N=C/c1ccncc1)c1cccc(NC(=O)c2ccc(Cl)cc2)c1	-18%	-3%	-7%	2%	10%	-2%
CCOC(=O)C1CCN(C(=O)COC(=O)CNC(=O)c2sc3ccccc3c2Cl)CC1	/	-3%	9.5µM*	0%	7%	-2%
COc1ccc(C(=O)Nc2ccc3ccccc3n2)cc1OC	/	2.8µM*	13µM*	?	?	2.8µM*
COc1ccccc1OCCSc1nc2ccccc2c(=O)[nH]1	?	15%	?	?	?	16%
CC1CCN(c2ncnc3c2cnn3-c2ccccc2)CC1	13µM*	0.63µM*	2.1µM*	1.5µM*	?	0.89µM*
Cc1nc2ccccc2c(=O)n1/N=C/c1ccccc1Cl	/	?	11µM*	?	?	?
c1c2c(cc3sc(N4CCOCC4)nc13)OCO2	11µM*	1.1µM*	6µM*	?	?	2.8µM*
Cc1ccc(/C=C/C(=O)Nc2ncc(C)s2)o1	3.2µM*	2.8µM*	1.9µM*	?	?	3.5µM*
COc1ccc(C(=O)N/N=C/c2cc3ccccc3[nH]c2=S)cc1	-17%	9%	?	0%	?	4%
O=C(CC1=NCCNC(c2ccccc2)C1)c1ccccc1O (stereo not given)	11µM*	?	0%	9%	?	17%
CCOc1cccc2cc(C(=O)NCc3ccc(C)cc3)c(=N)oc12	/	-3%	15µM*	3%	5%	-5%
Nc1[nH]n2c(=O)cc(-c3ccccc3)nc2c1N=Nc1ccccc1	-91%	-22%	17µM*	-5%	6%	-11%
COc1cccc(C(=O)/C=C/c2ccc(SC)cc2)c1	-22%	-5%	3.4µM*	2%	9%	0%
CCS(=O)(=O)NCc1cn2c(C)csc2n1	2%	-4%	-1%	3%	?	5%
CCn1c(-c2ccccc2SC)n[nH]c1=S	-6%	-5%	-4%	0%	-5%	-4%
Cc1ccc(NC(=O)Nc2ccc3nc(N4CCN(C)CC4)cc(C)c3c2)cc1F	/	/	-2%	/	/	/
Cc1cccc2c1-c1sc(C(=O)Nc3ccccc3N3CCN(C)CC3)cc1CO2	/	-5%	2%	-8%	21µM*	-2%
CN(C(=O)c1cc(S(=O)(=O)N2CCCCC2)c[nH]1)C1CCCCC1	/	0%	4%	-4%	-12%	1%
CCc1nn2c(=O)cc(COC(=O)c3ccccc3NC(=O)c3ccc(C(C)(C)C)cc3)nc2s1	/	/	5.4µM*	/	/	/
COc1ccc(-c2noc(CSc3nnc(-c4ccc(Cl)cc4)n3C)n2)cc1OC	4%	/	-3%	/	/	/
O=C(CCNC(=O)c1ccc(Br)cc1)NNC(=O)COc1ccccc1F	/	/	/	2%	10%	/
Cc1nc(C)c(-c2csc(Nc3ccc(N)cc3)n2)s1	/	22%	11µM*	4%	?	?
CN(C1CCCCC1)S(=O)(=O)c1ccc(F)c(C(=O)Nc2ccc(C(F)(F)F)cc2)c1	/	/	-2%	/	/	/
COc1ccc2cc3cc(C(=O)N(C)C4CCCCC4)oc3nc2c1	/	2.2µM*	7.6µM*	?	?	2.2µM*
